Targets with a hit are over-represented here; the source holds about 8,800 in all. About 0.5% of all pairs of compound and target were hits.
Compound: Cc1cccc(CC(=O)N2CCc3c2ccc(-c2cn(C)c4ncnc(N)c24)c3F)n1
Assay: log2 fold change, soluble protein after heating vs DMSO (PISA); higher = thermal stabilisation; K562 lysate, 10 uM; active = over 0.2 and 3.5 SD of the protein, either way, in both replicates (recomputed)
Outline: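 A 30 min treatment with 10 μM compound was applied to crude K562 extract at 1 mg/mL protein in PBS pH 7.4 with 1 mM MgCl2. Heating for 3 min spanned 48°C-58°C, after which aliquots were pooled, adjusted to 0.5% NP-40 at 4°C and spun at 21,000xg for 90 min. TMTpro 16plex LC-MS/MS of the supernatant, with channel sums equalised, gave values recorded as log-two fold change in thermal stability against solvent controls, from duplicates.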

Sequence of UniProt Q86T24 (Q86T24 whole entry, looked up): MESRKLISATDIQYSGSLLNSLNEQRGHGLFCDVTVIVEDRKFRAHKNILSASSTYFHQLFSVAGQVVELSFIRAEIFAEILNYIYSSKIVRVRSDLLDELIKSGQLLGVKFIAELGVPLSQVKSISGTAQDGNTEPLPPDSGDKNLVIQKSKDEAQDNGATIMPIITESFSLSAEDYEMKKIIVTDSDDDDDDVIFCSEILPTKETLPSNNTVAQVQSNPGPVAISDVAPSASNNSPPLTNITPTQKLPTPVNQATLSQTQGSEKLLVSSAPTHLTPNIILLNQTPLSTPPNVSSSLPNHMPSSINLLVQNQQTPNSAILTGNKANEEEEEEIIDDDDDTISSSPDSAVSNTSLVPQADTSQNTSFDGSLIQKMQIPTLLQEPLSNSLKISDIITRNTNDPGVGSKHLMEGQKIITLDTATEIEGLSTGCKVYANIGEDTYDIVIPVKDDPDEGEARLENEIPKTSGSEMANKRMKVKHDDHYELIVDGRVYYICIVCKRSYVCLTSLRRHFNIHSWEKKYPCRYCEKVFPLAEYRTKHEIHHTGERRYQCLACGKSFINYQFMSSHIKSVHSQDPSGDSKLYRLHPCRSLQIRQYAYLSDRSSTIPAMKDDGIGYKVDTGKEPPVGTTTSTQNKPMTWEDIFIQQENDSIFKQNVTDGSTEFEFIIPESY
Sequence of UniProt Q9NQW7 (Q9NQW7 whole entry, looked up): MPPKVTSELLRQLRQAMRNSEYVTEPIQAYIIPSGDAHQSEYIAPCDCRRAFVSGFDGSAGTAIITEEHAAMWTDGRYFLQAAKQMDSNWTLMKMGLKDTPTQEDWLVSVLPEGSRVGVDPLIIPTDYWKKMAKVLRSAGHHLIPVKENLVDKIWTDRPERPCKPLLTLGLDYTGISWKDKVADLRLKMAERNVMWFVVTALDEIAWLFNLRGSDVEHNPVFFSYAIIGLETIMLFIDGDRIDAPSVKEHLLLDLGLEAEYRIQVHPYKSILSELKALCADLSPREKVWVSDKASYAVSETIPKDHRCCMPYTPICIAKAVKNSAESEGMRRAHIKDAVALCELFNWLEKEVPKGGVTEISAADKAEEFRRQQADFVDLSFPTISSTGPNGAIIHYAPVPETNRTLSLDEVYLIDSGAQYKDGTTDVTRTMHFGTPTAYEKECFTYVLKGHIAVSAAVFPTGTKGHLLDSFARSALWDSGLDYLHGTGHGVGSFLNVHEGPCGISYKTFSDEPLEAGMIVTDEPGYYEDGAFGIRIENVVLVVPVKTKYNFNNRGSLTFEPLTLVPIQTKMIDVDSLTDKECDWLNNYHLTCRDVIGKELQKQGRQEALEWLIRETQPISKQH
Sequence of UniProt Q86WB0 (Q86WB0 whole entry, looked up): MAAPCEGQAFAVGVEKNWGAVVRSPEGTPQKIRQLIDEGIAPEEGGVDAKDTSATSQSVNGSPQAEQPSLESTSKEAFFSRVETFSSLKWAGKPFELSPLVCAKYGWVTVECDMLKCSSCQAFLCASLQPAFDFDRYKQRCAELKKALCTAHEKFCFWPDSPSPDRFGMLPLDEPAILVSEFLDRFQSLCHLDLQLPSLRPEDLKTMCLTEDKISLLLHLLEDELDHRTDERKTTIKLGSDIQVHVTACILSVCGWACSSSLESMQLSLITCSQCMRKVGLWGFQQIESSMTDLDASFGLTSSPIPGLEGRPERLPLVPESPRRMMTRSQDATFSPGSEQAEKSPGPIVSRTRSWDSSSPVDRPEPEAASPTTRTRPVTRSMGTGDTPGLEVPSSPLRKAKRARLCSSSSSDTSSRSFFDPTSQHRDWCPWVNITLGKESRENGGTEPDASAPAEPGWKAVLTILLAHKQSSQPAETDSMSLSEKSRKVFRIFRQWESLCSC
Sequence of UniProt P22695 (P22695 whole entry, looked up): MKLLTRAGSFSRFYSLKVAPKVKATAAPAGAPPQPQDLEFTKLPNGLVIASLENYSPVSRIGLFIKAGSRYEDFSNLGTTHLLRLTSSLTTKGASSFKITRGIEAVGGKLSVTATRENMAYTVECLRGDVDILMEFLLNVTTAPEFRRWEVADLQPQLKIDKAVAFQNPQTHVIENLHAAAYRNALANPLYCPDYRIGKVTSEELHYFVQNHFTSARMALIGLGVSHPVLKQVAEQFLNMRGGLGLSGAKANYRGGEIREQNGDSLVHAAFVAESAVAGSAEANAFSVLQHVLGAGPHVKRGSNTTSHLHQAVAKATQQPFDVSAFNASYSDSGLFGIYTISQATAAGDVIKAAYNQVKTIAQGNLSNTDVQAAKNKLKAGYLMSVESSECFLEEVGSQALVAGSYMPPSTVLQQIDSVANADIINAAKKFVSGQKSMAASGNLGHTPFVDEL
Sequence of UniProt Q96QU8 (Q96QU8 whole entry, looked up): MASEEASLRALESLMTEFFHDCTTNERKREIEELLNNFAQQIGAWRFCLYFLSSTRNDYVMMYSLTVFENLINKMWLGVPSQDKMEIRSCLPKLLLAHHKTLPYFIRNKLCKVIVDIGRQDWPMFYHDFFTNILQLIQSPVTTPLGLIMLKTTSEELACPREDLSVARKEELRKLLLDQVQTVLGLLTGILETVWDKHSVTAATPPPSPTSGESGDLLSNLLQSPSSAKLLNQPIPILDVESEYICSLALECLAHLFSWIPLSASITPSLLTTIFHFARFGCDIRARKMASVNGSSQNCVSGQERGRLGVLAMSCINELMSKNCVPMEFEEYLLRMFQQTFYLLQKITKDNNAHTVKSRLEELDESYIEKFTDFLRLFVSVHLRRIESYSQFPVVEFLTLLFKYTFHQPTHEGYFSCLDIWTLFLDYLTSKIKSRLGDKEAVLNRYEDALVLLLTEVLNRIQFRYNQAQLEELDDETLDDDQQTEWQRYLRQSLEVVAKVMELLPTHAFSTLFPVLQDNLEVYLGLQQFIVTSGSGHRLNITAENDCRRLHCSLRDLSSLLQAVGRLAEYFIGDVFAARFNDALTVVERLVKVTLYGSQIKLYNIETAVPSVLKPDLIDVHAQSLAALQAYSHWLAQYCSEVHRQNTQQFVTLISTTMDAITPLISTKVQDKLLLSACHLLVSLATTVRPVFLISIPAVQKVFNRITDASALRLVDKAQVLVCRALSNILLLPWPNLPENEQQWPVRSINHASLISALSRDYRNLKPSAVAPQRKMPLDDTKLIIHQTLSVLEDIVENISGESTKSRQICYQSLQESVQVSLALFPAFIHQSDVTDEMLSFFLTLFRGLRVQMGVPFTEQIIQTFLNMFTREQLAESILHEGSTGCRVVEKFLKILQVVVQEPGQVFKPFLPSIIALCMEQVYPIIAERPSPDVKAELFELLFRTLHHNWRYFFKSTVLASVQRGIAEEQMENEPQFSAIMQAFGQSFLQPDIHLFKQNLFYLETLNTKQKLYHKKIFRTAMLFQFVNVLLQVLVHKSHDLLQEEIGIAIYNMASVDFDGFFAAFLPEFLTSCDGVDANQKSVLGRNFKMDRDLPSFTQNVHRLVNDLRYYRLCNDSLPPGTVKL
Sequence of UniProt Q9Y5J1 (Q9Y5J1 whole entry, looked up): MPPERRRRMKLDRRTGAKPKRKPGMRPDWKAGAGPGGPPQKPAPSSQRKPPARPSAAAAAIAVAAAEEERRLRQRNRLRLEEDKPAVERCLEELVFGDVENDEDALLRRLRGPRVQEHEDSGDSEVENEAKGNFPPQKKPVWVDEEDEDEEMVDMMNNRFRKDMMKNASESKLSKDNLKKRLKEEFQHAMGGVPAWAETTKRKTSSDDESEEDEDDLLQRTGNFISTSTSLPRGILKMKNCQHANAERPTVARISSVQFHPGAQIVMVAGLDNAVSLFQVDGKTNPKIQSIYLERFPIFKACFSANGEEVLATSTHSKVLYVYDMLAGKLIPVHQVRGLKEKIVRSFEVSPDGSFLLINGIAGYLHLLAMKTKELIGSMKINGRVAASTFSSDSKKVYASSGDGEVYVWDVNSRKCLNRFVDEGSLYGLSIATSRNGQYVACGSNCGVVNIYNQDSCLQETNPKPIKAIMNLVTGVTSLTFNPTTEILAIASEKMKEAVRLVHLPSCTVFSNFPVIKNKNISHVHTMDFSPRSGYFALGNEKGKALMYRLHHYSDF
Sequence of UniProt O75362 (O75362 whole entry, looked up): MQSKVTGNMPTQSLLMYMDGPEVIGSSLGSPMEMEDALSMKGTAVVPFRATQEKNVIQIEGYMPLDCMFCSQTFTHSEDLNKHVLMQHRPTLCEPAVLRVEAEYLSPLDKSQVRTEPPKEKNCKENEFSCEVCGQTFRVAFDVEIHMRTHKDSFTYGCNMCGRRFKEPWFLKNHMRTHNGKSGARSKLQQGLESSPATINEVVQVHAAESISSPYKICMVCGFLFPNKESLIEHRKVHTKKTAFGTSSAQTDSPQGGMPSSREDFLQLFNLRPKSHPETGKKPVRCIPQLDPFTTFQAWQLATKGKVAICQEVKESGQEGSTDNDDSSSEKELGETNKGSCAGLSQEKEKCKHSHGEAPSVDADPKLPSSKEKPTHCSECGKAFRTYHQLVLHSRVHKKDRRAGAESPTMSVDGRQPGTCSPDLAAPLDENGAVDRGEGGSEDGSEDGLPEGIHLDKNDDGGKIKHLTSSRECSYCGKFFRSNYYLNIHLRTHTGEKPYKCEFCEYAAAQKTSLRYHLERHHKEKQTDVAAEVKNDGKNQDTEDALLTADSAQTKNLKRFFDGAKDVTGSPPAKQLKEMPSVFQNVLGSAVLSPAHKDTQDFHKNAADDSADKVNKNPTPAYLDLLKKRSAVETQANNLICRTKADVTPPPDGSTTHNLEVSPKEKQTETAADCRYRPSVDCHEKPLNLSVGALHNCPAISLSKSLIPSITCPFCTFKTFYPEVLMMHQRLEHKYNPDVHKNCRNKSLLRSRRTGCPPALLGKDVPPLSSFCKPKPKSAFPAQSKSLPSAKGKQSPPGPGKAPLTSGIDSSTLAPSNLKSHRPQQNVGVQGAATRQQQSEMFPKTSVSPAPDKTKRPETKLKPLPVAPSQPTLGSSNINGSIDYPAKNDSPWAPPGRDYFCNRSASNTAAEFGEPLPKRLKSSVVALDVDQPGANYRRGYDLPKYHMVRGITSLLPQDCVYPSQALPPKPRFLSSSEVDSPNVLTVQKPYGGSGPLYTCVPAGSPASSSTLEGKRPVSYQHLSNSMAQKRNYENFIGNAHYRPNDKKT

log2 fold change, inactive:
YES1 (UniProt P07947) 0.092, XAB2 (UniProt Q9HCS7) 0.028, VCPIP1 (UniProt Q96JH7) 0.1, ZC3H13 (UniProt Q5T200) 0.102, ZNF609 (UniProt O15014) 0.187, ZC3H11A (UniProt O75152) -0.134, VPS28 (UniProt Q9UK41) 0.034, ZMYM4 (UniProt Q5VZL5) 0.042, ZNF217 (UniProt O75362) 0.052, YDJC (UniProt A8MPS7) -0.033, XPNPEP1 isoform 3 (UniProt Q9NQW7) 0.018, USP9X (UniProt Q93008) 0.027, UQCRC2 (UniProt P22695) -0.007, WRB (UniProt O00258) 0.339, ZBTB33 (UniProt Q86T24) 0.048, WDR62 isoform 4 (UniProt O43379) 0.08, XPO6 (UniProt Q96QU8) 0.175, VPS35L (UniProt Q7Z3J2) 0.065, YEATS4 (UniProt O95619) -0.083, YWHAQ (UniProt P27348) -0.095, VRK1 (UniProt Q99986) -0.014, ZC3HC1 (UniProt Q86WB0) -0.094, USP3 (UniProt Q9Y6I4) -0.04, VPS11 (UniProt Q9H270) 0.065, VPS16 (UniProt Q9H269) 0.03, WDR20 isoform 7 (UniProt Q8TBZ3) 0.081, VAV3 isoform 4 (UniProt Q9UKW4) 0.242, WRNIP1 (UniProt Q96S55) 0.045, UNC13D (UniProt Q70J99) 0.002, VARS (UniProt P26640) 0.029, UTP18 (UniProt Q9Y5J1) -0.038

Source: the supplement of paper PMC10849652
